Measurements reported in PubChem BioAssay.
Where “and” joins values, the source holds several entries; their conditions need not be identical. Identical values can stand only once. Calls of active or inactive are those of the source. How the calls were made is not given here.

assay: inhibitors of hydroxyurea-induced Chk1 phosphorylation, primary screen, imaging, HeLa, phospho-Chk1 nuclear intensity (AID 1187); settings: hydroxyurea-induced phospho-Chk1 immunofluorescence imaging, higher = more signal; further: test concentration not given here

SMILES | z-score
C=CCN(CCCC)C(=O)C1N(CCOCCO)C(=O)C2C(C(=O)O)C3C=CC21O3 (stereo not given) | -0.299 (inactive) and 0.869 (inactive)
C=CCN(C(=O)C1N(C(C)(C)CO)C(=O)C2C(C(=O)O)C3C=CC21O3)C(C)(C)C (stereo not given) | -0.112 (inactive) and 0.674 (inactive)
C=CCN(C(=O)C1N(CCOCCO)C(=O)C2C(C(=O)O)C3C=CC21O3)c1ccc(OC)cc1 (stereo not given) | -0.087 (inactive) and 0.191 (inactive)
O=C1NC(=O)C2C1C=CC(C(O)c1ccc([N+](=O)[O-])cc1)N2Nc1ccc(Cl)cc1Cl (stereo not given) | -1.15 (inactive) and -0.297 (inactive)
CCOC(=O)C[C@H]1[C@H](OC(=O)c2ccccc2-c2ccccc2)[C@@H](NC(=O)c2ccccc2)c2cc(OCCCO)ccc2N1C(=O)c1ccc2ccccc2n1 | 0.118 (inactive) and -0.0805 (inactive)
COC(=O)[C@@]1(Cc2ccc(F)cc2)[C@H]2c3cc(C(=O)N4CCCC4)n(Cc4c(CO)[nH]cc(C)c4=O)c3C[C@H]2CN1C(=O)c1ccccc1 | 0.0243 (inactive) and 0.533 (inactive)
CC(CO)N1C(=O)[C@@H]2C3C(=O)OCCC=C[C@H]3OC23C=CCN(c2ccc4ccccc4c2)C(=O)[C@@H]13 (stereo not given in full) | 0.0032 (inactive) and 0.0969 (inactive)
C=CCN(C(=O)C1N(C(C)(C)CO)C(=O)C2C(C(=O)O)C3C=CC21O3)c1ccc(OC)cc1 (stereo not given) | 1.44 (inactive) and 0.526 (inactive)
C=CCN(C(=O)C(c1cccs1)N(C(=O)/C=C\C(=O)O)c1ccc(CCO)cc1)C(C)(C)C (stereo not given) | 0.344 (inactive) and 0.743 (inactive)
C=C[C@@H](OC)[C@H](O)c1ccc(OC)c(O)c1 | -0.0654 (inactive) and 0.0937 (inactive)
C=CCN(CCCCC)C(=O)C(c1cccs1)N(C(=O)/C=C\C(=O)O)c1ccc(CCO)cc1 (stereo not given) | 0.571 (inactive) and -0.0484 (inactive)
C=CCN(C(=O)C(c1cccs1)N(C(=O)/C=C\C(=O)O)c1c(Cl)cccc1CO)c1ccc(OC)cc1 (stereo not given) | 0.0355 (inactive) and 0.636 (inactive)
C=C[C@H](OC)[C@@H](O)c1ccc(OCCO)cc1 | 0.0287 (inactive) and 0.865 (inactive)
C=CCN(C(=O)C1N(c2c(Cl)cccc2CO)C(=O)C2C(C(=O)O)C3C=CC21O3)c1ccc(OC)cc1 (stereo not given) | 0.0631 (inactive) and -0.682 (inactive)
C#CCN1C(/C=C/c2ccccc2)C(=O)OC[C@H]1c1ccccc1 (stereo not given in full) | -0.322 (inactive) and -0.239 (inactive)
C=C[C@H](C)[C@H](O)c1ccc(O)c2ccccc12 | -0.114 (inactive) and -0.271 (inactive)
C=CCN(C(=O)C1N(CCOCCO)C(=O)C2C(C(=O)O)C3C=CC21O3)C(C)(C)C (stereo not given) | -0.47 (inactive) and 0.312 (inactive)
C[N+](C)(C)CCCCCCNC(=O)[C@@H]1C[C@@H]2C(=O)N[C@@H](CCCC[N+](C)(C)C)C(=O)N2[C@@H]1c1ccc(O)cc1 | 0.424 (inactive) and 0.327 (inactive)
C[N+](C)(C)CCCCCCNC(=O)[C@H]1C[C@H]2C(=O)N[C@@H](CCCC[N+](C)(C)C)C(=O)N2[C@H]1c1ccc(O)cc1 | -0.225 (inactive) and -0.0689 (inactive)
C=CCN(CCCC)C(=O)C(c1cccs1)N(CCOCCO)C(=O)/C=C\C(=O)O (stereo not given) | 0.132 (inactive) and 1.47 (inactive)
C=CCN(CCCC)C(=O)C1N(c2ccc(CCO)cc2)C(=O)C2C(C(=O)O)C3C=CC21O3 (stereo not given) | -0.173 (inactive) and -0.502 (inactive)
C[N+](C)(C)CCCCNC(=O)[C@@H]1C[C@@H]2C(=O)N[C@@H](CCCC[N+](C)(C)C)C(=O)N2[C@@H]1c1cccc(OCCO)c1 | 0.0051 (inactive) and -0.229 (inactive)
C=CCN(Cc1ccccc1)C(=O)C1N(C(C)(C)CO)C(=O)C2C(C(=O)O)C3C=CC21O3 (stereo not given) | -0.326 (inactive) and -0.297 (inactive)
C=CCN(Cc1ccccc1)C(=O)C1N(CCOCCO)C(=O)C2C(C(=O)O)C3C=CC21O3 (stereo not given) | 0.031 (inactive) and 1.13 (inactive)
C=CCN(C(=O)C(c1cccs1)N(C(=O)/C=C\C(=O)O)c1ccc(CCO)cc1)c1ccc(OC)cc1 (stereo not given) | 0.686 (inactive) and 0.548 (inactive)
